Results filed as inconclusive are left out. Activity calls are given as the source filed them. Calls follow the shape of the dose curve; as a rule, active = well fitted curve in the direction sought with a large enough effect; inconclusive = small, poorly fitted or top-dose-only effect, or another doubt; inactive = no such curve, though single readings can be large; an effect the other way counts as inactive or inconclusive.
Experiments:
[1] = qHTS of pediatric cancer cell lines to identify multiple opportunities for drug repurposing: Primary screen for SK-N-MC cells (AID 1347093);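 also: series mostly up to about 46 µM; plate controls were DMSO neutral control for no effect and bortezomib for full effect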
How it was run: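 Metabolically active cells were quantified by ATP-dependent luminescence (CellTiter-Glo, 15 min at room temperature) following 48 h treatment. Cells had been plated at 500-1,000 per well and settled for 5 h beforehand.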

[2] = qHTS of pediatric cancer cell lines to identify multiple opportunities for drug repurposing: Primary screen for BT-37 cells (AID 1347094);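 also: series mostly up to about 57 µM; plate controls were DMSO for no effect and bortezomib for full effect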
How it was run: (§1)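 Following a 5-hour attachment period, cells at 500-1,000/well received compounds and were cultured for 48 hours. CellTiter-Glo was added and luminescence read to estimate viable, metabolically active cells.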

[3] = qHTS of pediatric cancer cell lines to identify multiple opportunities for drug repurposing: Primary screen for NB-EBc1 cells (AID 1347095);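 also: plate controls were DMSO neutral control for no effect and bortezomib for full effect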
How it was run: as §1

[4] = qHTS of pediatric cancer cell lines to identify multiple opportunities for drug repurposing: Primary screen for U-2 OS cells (AID 1347096);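 also: plate controls were DMSO wells for no effect and bortezomib positive control wells for full effect; nearly all actives have a fitted effect of over 50% in size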
How it was run: (§2)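 Cells (500-1,000/well) in growth media were settled 5 h at 37 degrees C, then given compounds for 48 h. Viability was read as CellTiter-Glo luminescence. Primary runs used MIPE at 11 points (0.78 nM-46 µM) and NPC at 8 points (0.59 nM-46 µM); follow-ups used 11 points.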

[5] = qHTS of pediatric cancer cell lines to identify multiple opportunities for drug repurposing: Primary screen for Saos-2 cells (AID 1347097); also: % is scaled to controls: 0 for no effect and ±100 for the full control effect; nearly all actives have a fitted effect of over 40% in size
How it was run: as §1

[6] = qHTS of pediatric cancer cell lines to identify multiple opportunities for drug repurposing: Primary screen for SK-N-SH cells (AID 1347098);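 also: DMSO served as neutral control and bortezomib at 2.3 µM as positive control; % is scaled to controls: 0 for no effect and ±100 for the full control effect; nearly all actives have a fitted effect of over 65% in size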
How it was run: (§3)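 Cells (500-1,000/well) rested 5 h, then received compounds for 48 h; metabolically active cells were measured by CellTiter-Glo luminescence. Final concentrations spanned up to 46 µM (MIPE, 11-point) or 0.59 nM-46 µM (NPC, 8-point) in primary screens, 11-point in follow-ups.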

[7] = qHTS of pediatric cancer cell lines to identify multiple opportunities for drug repurposing: Primary screen for NB1643 cells (AID 1347099);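 also: plate controls were DMSO neutral control for no effect and bortezomib positive control for full effect; nearly all actives have a fitted effect of over 50% in size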
How it was run: as §1

[8] = qHTS of pediatric cancer cell lines to identify multiple opportunities for drug repurposing: Primary screen for LAN-5 cells (AID 1347100);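 also: plate controls were DMSO neutral control for no effect and bortezomib positive control for full effect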
How it was run: as §2

[9] = qHTS of pediatric cancer cell lines to identify multiple opportunities for drug repurposing: Primary screen for BT-12 cells (AID 1347101);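 also: plate controls were DMSO for no effect and bortezomib positive control for full effect; nearly all actives have a fitted effect of over 25% in size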
How it was run: as §3

[10] = qHTS of pediatric cancer cell lines to identify multiple opportunities for drug repurposing: Primary screen for Rh18 cells (AID 1347102); also: % is scaled to controls: 0 for no effect and ±100 for the full control effect; nearly all actives have a fitted effect of over 65% in size
How it was run: as §2

CCOC(=O)c1ccc(NC(=O)CN2CCCCC2)cc1
inactive: Potency [1] | Potency [2] | Potency [3] | Potency [4] | Potency [5] | Potency [6] | Potency [7] | Potency [8] | Potency [9] | Potency [10]

CCOC(=O)C(=O)c1csc(NC=O)n1
inactive: Potency [1] | Potency [2] | Potency [3] | Potency [4] | Potency [5] | Potency [6] | Potency [7] | Potency [8] | Potency [9] | Potency [10]

NC(=O)NS(=O)(=O)c1ccc(Cl)cc1
inactive: Potency [1] | Potency [2] | Potency [3] | Potency [4] | Potency [5] | Potency [6] | Potency [7] | Potency [8] | Potency [9] | Potency [10]

C[N+]1(CC2COC(c3ccccc3)(c3ccccc3)O2)CCCCC1 (stereo not given)
inactive: Potency [1] | Potency [2] | Potency [3] | Potency [4] | Potency [5] | Potency [6] | Potency [7] | Potency [8] | Potency [9] | Potency [10]

C/C(=N\O)[C@@H](C)NCC(C)(C)CN[C@H](C)/C(C)=N/O
inactive: Potency [1] | Potency [2] | Potency [3] | Potency [4] | Potency [5] | Potency [6] | Potency [7] | Potency [8] | Potency [9]

Cc1ccc(-c2ccccc2C#N)cc1
inactive: Potency [1] | Potency [2] | Potency [3] | Potency [4] | Potency [5] | Potency [6] | Potency [7] | Potency [8] | Potency [9] | Potency [10]

O=C(C1CCCCC1)N1CC(=O)N2CCCc3ccccc3C2C1 (stereo not given)
inactive: Potency [1] | Potency [2] | Potency [3] | Potency [4] | Potency [5] | Potency [6] | Potency [7] | Potency [8] | Potency [9] | Potency [10]

COc1ccc2c(c1)CCCC2=O
inactive: Potency [1] | Potency [2] | Potency [3] | Potency [4] | Potency [5] | Potency [6] | Potency [7] | Potency [8] | Potency [9] | Potency [10]

CC(=O)OC[C@H]1O[C@@H](OC(C)=O)[C@H](OC(C)=O)[C@@H]1OC(C)=O
inactive: Potency [1] | Potency [2] | Potency [3] | Potency [4] | Potency [5] | Potency [6] | Potency [7] | Potency [8] | Potency [9] | Potency [10]

O=C(O)c1[nH]n(-c2ccc(S(=O)(=O)O)cc2)c(=O)c1N=Nc1ccc(S(=O)(=O)O)cc1
inactive: Potency [1] | Potency [2] | Potency [3] | Potency [4] | Potency [5] | Potency [6] | Potency [7] | Potency [8] | Potency [9] | Potency [10]

Fc1ccc(C(c2ccc(F)cc2)N2CCNCC2)cc1
inactive: Potency [1] | Potency [2] | Potency [3] | Potency [4] | Potency [5] | Potency [6] | Potency [7] | Potency [8]

Cc1oc(=O)oc1COC(=O)[C@@H]1N2C(=O)[C@@H](NC(=O)[C@H](N)c3ccccc3)[C@H]2SC1(C)C
inactive: Potency [1] | Potency [2] | Potency [3] | Potency [4] | Potency [5] | Potency [6] | Potency [7] | Potency [8] | Potency [9] | Potency [10]

Cc1c(F)cc2c(=O)c(C(=O)O)cn3c2c1CCC3C (stereo not given)
inactive: Potency [1] | Potency [2] | Potency [3] | Potency [4] | Potency [5] | Potency [6] | Potency [7] | Potency [8] | Potency [9]

CC(C)OC(=O)c1cc2c(OCC(O)CNC(C)(C)C)cccc2[nH]1 (stereo not given)
inactive: Potency [1] | Potency [2] | Potency [3] | Potency [4] | Potency [5] | Potency [6] | Potency [7] | Potency [8] | Potency [9]

CC(=O)N(c1onc(C)c1C)S(=O)(=O)c1ccc(N)cc1
inactive: Potency [1] | Potency [2] | Potency [3] | Potency [4] | Potency [5] | Potency [6] | Potency [7] | Potency [8] | Potency [9] | Potency [10]

O=C(CCCCC(=O)Nc1c(I)cc(I)c(C(=O)O)c1I)Nc1c(I)cc(I)c(C(=O)O)c1I
inactive: Potency [1] | Potency [2] | Potency [3] | Potency [4] | Potency [5] | Potency [6] | Potency [7] | Potency [8] | Potency [9] | Potency [10]

CCCCN(CCCC)C(C(N)=O)c1ccc(OC)cc1 (stereo not given)
inactive: Potency [1] | Potency [2] | Potency [3] | Potency [4] | Potency [5] | Potency [6] | Potency [7] | Potency [8] | Potency [9] | Potency [10]

O=C(CO)[C@@H](O)[C@H](O)[C@@H](O)CO
inactive: Potency [1] | Potency [2] | Potency [3] | Potency [4] | Potency [5] | Potency [6] | Potency [7] | Potency [8] | Potency [9] | Potency [10]

O=C(CCOCCOCCOCCOCCC(=O)Nc1c(I)cc(I)c(C(=O)O)c1I)Nc1c(I)cc(I)c(C(=O)O)c1I
inactive: Potency [1] | Potency [2] | Potency [3] | Potency [4] | Potency [5] | Potency [6] | Potency [7] | Potency [8] | Potency [9] | Potency [10]

NCC[C@H](O)C(=O)N[C@@H]1C[C@H](N)[C@@H](O[C@H]2O[C@H](CN)[C@@H](O)[C@H](O)[C@@H]2O)[C@H](O)[C@@H]1O[C@H]1O[C@H](CO)[C@@H](O)[C@H](N)[C@@H]1O
inactive: activity change, negative = cytotoxic [1] -10.7% [at 0.597 µM] | activity change, negative = cytotoxic [2] 11.5% [at 0.745 µM] | activity change, negative = cytotoxic [3] 17.9% [at 0.597 µM] | activity change, negative = cytotoxic [4] 14.2% [at 0.597 µM] | activity change, negative = cytotoxic [5] 9.12% [at 0.597 µM] | activity change, negative = cytotoxic [6] -13.1% [at 0.741 µM] | activity change, negative = cytotoxic [7] 2.83% [at 0.597 µM] | activity change, negative = cytotoxic [8] 0.172% [at 0.597 µM] | activity change, negative = cytotoxic [9] 5.54% [at 0.745 µM] | activity change, negative = cytotoxic [10] 1.72% [at 0.597 µM]

CSc1ccc(/C=C2/C(C)=C(CC(=O)O)c3cc(F)ccc32)cc1
inactive: Potency [1] | Potency [2] | Potency [3] | Potency [4] | Potency [5] | Potency [6] | Potency [7] | Potency [8] | Potency [9] | Potency [10]

O=C(CS(=O)Cc1ccco1)NC/C=C\COc1cc(CN2CCCCC2)ccn1 (stereo not given)
inactive: Potency [1] | Potency [2] | Potency [3] | Potency [4] | Potency [5] | Potency [6] | Potency [7] | Potency [8] | Potency [9] | Potency [10]

Reference: PubChem BioAssay (NCATS)
